{
  "source": "ChEMBL document CHEMBL4513141",
  "about": "“CO-ADD screening of NIH (USA) - Clinical Collection” (2021)",
  "note": "Potency and affinity values are given separately.",
  "data": [
    {"system": "Staphylococcus aureus", "conditions": "Concentration 20 uM; ASSAY_TEST Inhibition of Bacterial Growth; detection method Absorption (OD600); MEDIA CAMHB; plate type 384well; NBS; CORNING #3640; time 18 hr", "units": {"Inhibition": "%"}, "values": [
      {"smiles": "COc1cc(C[C@@H](CO)[C@H](CO)Cc2ccc(O)c(OC)c2)ccc1O", "note": "[(+)-SECOISOLARICIRESINOL]", "Inhibition": 14.2},
      {"smiles": "CCCCNC(=O)NS(=O)(=O)c1ccc(C)cc1", "note": "[TOLBUTAMIDE]", "Inhibition": 4.92},
      {"smiles": "Cc1cnc(C(=O)NCCc2ccc(S(=O)(=O)NC(=O)NC3CCCCC3)cc2)cn1", "note": "[GLIPIZIDE]", "Inhibition": 13.08},
      {"smiles": "CC1=C(CC(=O)O)c2cc(F)ccc2/C1=C\\c1ccc([S+](C)[O-])cc1", "note": "(centres undefined)", "Inhibition": 2.19},
      {"smiles": "CC(C)(C)C(O)/C=C/c1ccc2c(c1)OCO2", "note": "(centres undefined) [STIRIPENTOL]", "Inhibition": 0.92},
      {"smiles": "C[n+]1ccccc1/C=N/O.[Cl-]", "note": "[PRALIDOXIME CHLORIDE]", "Inhibition": 12.69},
      {"smiles": "COc1ccc2cc([C@H](C)C(=O)[O-])ccc2c1.[Na+]", "note": "[NAPROXEN SODIUM]", "Inhibition": 6.58},
      {"smiles": "Cc1sc(N)c(C(=O)c2cccc(C(F)(F)F)c2)c1C", "Inhibition": 5.2},
      {"smiles": "CN(C)CCOC(c1ccccc1)c1ccccc1.Cl", "note": "[DIPHENHYDRAMINE HYDROCHLORIDE]", "Inhibition": -13.43},
      {"smiles": "Nc1ccc2cn[nH]c2c1", "Inhibition": -30.24},
      {"smiles": "CC(C)(C)NC[C@H](O)COc1nsnc1N1CCOCC1.O=C(O)/C=C\\C(=O)O", "note": "[TIMOLOL MALEATE]", "Inhibition": 2.99},
      {"smiles": "CN(C)CCCN1c2ccccc2CCc2ccccc21.Cl", "note": "[IMIPRAMINE HYDROCHLORIDE]", "Inhibition": 8.95},
      {"smiles": "Nc1c2c(nc3c1CCC3)CCCC2", "note": "[IPIDACRINE]", "Inhibition": 16.52},
      {"smiles": "CN(C)CCCN1c2ccccc2CCc2ccc(Cl)cc21.Cl", "note": "[CLOMIPRAMINE HYDROCHLORIDE]", "Inhibition": 14.19},
      {"smiles": "CC(=O)O[C@]1(C(C)=O)CC[C@H]2[C@@H]3C[C@H](C)C4=CC(=O)CC[C@]4(C)[C@H]3CC[C@@]21C", "note": "[MEDROXYPROGESTERONE ACETATE]", "Inhibition": 10.39},
      {"smiles": "CCN(CC)CC(=O)Nc1c(C)cccc1C", "note": "[LIDOCAINE]", "Inhibition": 9.46},
      {"smiles": "Nc1ccc(O)c(C(=O)O)c1", "note": "[MESALAMINE]", "Inhibition": -19.58},
      {"smiles": "C/C=C1/[C@H]2C=C(C)C[C@]1(N)c1ccc(O)nc1C2", "Inhibition": 13.84},
      {"smiles": "O=C(NCCO[N+](=O)[O-])c1cccnc1", "note": "[NICORANDIL]", "Inhibition": 13.24},
      {"smiles": "Cl.O=C(NCC1CCCCN1)c1cc(OCC(F)(F)F)ccc1OCC(F)(F)F", "note": "(centres undefined)", "Inhibition": 10.41},
      {"smiles": "CC(C)[N+]1(C)C2CCC1CC(OC(=O)C(CO)c1ccccc1)C2.[Br-]", "note": "(centres undefined)", "Inhibition": 9.02},
      {"smiles": "CN(Cc1cnc2nc(N)nc(N)c2n1)c1ccc(C(=O)N[C@@H](CCC(=O)O)C(=O)O)cc1.O", "Inhibition": 8.23},
      {"smiles": "COc1cc2nc(N(C)CCCNC(=O)C3CCCO3)nc(N)c2cc1OC", "note": "(centres undefined) [ALFUZOSIN]", "Inhibition": 6},
      {"smiles": "COc1ccc(CC2c3cc(OC)c(OC)cc3CC[N+]2(C)CCC(=O)OCCCCCOC(=O)CC[N+]2(C)CCc3cc(OC)c(OC)cc3C2Cc2ccc(OC)c(OC)c2)cc1OC.O=S(=O)(O)c1ccccc1", "note": "(centres undefined)", "Inhibition": 4.52},
      {"smiles": "CN(C)CCCSc1ccccc1NC(=O)/C=C/c1ccccc1.Cl.O", "Inhibition": 14.82},
      {"smiles": "CN(CCOc1ccc(NS(C)(=O)=O)cc1)CCc1ccc(NS(C)(=O)=O)cc1", "note": "[DOFETILIDE]", "Inhibition": 11.97},
      {"smiles": "CC1=C(C(=O)O)N2C(=O)[C@@H](NC(=O)[C@H](N)c3ccccc3)[C@H]2SC1.O", "note": "[CEPHALEXIN]", "Inhibition": -0.36},
      {"smiles": "CN1CCC(=C2c3ccccc3CC(=O)c3sccc32)CC1.O=C(O)/C=C/C(=O)O", "note": "[KETOTIFEN FUMARATE]", "Inhibition": 6.88},
      {"smiles": "CN(C)c1nc(N(C)C)nc(N(C)C)n1", "note": "[ALTRETAMINE]", "Inhibition": 15.78},
      {"smiles": "CC(C)c1ccc2c(c1)c(SC(C)(C)C)c(CC(C)(C)C(=O)O)n2Cc1ccc(Cl)cc1", "Inhibition": 10.09},
      {"smiles": "C[C@]12CCC(=O)C=C1CC[C@@H]1[C@@H]2[C@@H](O)C[C@@]2(C)[C@H]1CC[C@]2(O)C(=O)CO", "note": "[HYDROCORTISONE]", "Inhibition": 7.72},
      {"smiles": "CC(C)(C(=O)O)c1ccc(C(O)CCCN2CCC(C(O)(c3ccccc3)c3ccccc3)CC2)cc1.Cl", "note": "(centres undefined) [FEXOFENADINE HYDROCHLORIDE]", "Inhibition": 11.48},
      {"smiles": "CC(C)NCC(O)c1ccc(NS(C)(=O)=O)cc1.Cl", "note": "(centres undefined) [SOTALOL HYDROCHLORIDE]", "Inhibition": -25.28},
      {"smiles": "NC(CO)(CO)CO.O=C(c1ccccc1)c1ccc2n1CCC2C(=O)O", "note": "(centres undefined) [KETOROLAC TROMETHAMINE]", "Inhibition": 4.45}
    ]}
  ]
}
